MEKK3 PB1 HTS – MEKK3-MEK5 PB1 interaction, increase or decrease; bead-based flow cytometry, Alexa488-MEK5 binding to MEKK3; actives lie on both sides; 0 = blocked by unlabeled MEK5, 100 = vehicle; AID 1529; 290,000 tested, 1.4% active; binding response (% of control), % at 10 µM; Q99759;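 active means binding response more than 3 SD above or below the average of its plate-row segment, actives on both sides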;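 further: Alexa488 bead fluorescence after subtracting the streptavidin-only scavenger bead signal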
Target sequence (Q99759 whole entry, looked up): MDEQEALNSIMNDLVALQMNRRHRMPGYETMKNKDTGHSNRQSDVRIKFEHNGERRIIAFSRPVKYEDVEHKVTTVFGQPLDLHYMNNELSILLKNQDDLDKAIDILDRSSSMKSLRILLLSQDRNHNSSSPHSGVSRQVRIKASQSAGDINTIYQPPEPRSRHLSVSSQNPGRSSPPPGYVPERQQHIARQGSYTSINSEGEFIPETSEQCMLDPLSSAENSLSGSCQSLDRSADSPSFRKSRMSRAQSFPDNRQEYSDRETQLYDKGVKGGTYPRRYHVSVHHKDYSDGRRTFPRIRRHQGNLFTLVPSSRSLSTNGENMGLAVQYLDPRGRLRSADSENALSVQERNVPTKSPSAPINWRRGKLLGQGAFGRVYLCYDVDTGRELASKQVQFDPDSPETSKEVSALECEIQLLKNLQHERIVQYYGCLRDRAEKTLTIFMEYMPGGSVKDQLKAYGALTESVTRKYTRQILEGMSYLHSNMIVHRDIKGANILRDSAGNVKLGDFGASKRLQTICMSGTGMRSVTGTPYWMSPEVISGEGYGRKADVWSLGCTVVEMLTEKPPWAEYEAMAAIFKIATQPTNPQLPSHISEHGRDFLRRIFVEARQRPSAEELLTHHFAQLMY
ABCB6 inh MLPCN – human ABCB6 transporter inhibition; K562-ABCB6 porphyrin accumulation, flow cytometry, 1 h; active compounds read low; fluorescence ratio to DMSO, % at 10 µM; 360,000 tested, 0.19% active;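 active means fluorescence ratio to DMSO below 75%, the collection mean minus 3 SD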;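 further: signal is porphyrin accumulated inside mitochondria; 100% equals median channel fluorescence of DMSO control wells; lower ratio means ABCB6 inhibition with less porphyrin fluorescence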
CRFBP-R2 agonist – agonists of human CRF-binding protein/CRF-R2 receptor complex; activation, % at 13.2 µM; AID 588473; HEK293 CRF-R2/CRF-BP, calcium dye fluorescence (FLIPR); percent of saturating CRF peptide response; 350,000 tested, 0.46% active;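 active means activation of at least 50%, plus an integration ratio under a set limit after plate pattern correction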;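 further: plate controls were neutral control wells without compound for no effect and CRF at EC100 for full effect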
MEKK2 mut-MEK5 – signal of MEK5 binding to mutant human MEKK2 PB1 domain; 290,000 tested, 0.35% active; bead flow cytometry, Alexa488-MEK5 binding to MEKK2 mutant; AID 1530; percent response, % at 10 µM; in the data active means percent response above about 24%, passing the limit was not always enough
MEKK2wt PB1 HTS – raises or lowers MEK5 binding to wildtype human MEKK2 PB1 domain. Q9Y2U5. bead flow cytometry, Alexa488-MEK5 binding to MEKK2 WT; actives lie on both sides. binding response (% of control), % at 10 µM. 290,000 tested, 1.1% active; in the data active means binding response below about 67% or above about 130%
CRFBP-R2 block – antagonists of CRF-binding protein/CRF-R2 receptor complex; HEK293 CRF-R2/CRF-BP, CRF-induced calcium fluorescence; inhibition, % at 11.8 µM; 350,000 tested, 0.59% active; AID 588475;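 active means inhibition of the ligand-induced calcium signal above about 50% at the single tested concentration, limit read from the data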
Numbers without * were called inactive. In the library only some 2.9% were active in any assay of this set; here they are far more common.

Results for CCOC(=O)C1CCCN(c2ccc([N+](=O)[O-])c3nonc23)C1 (centres undefined) ?
MEKK3 PB1 HTS: 92; ABCB6 inh MLPCN: 115; CRFBP-R2 agonist: 208*; MEKK2 mut-MEK5: -20; MEKK2wt PB1 HTS: 81; CRFBP-R2 block: -141

Results for CC(=O)N1CCC2(CC1)CC(=O)c1cc(OCC(=O)N3CCC4(CC3)OCCO4)ccc1O2 ?
MEKK3 PB1 HTS: 72; ABCB6 inh MLPCN: 96; CRFBP-R2 agonist: 1; MEKK2 mut-MEK5: -28; MEKK2wt PB1 HTS: 74; CRFBP-R2 block: -6

What do the screens show for `COc1ccc(C(C)=O)cc1CC(C(=O)c1ccc(C)cc1)N(C)C` (centres undefined)?
MEKK3 PB1 HTS: 99; ABCB6 inh MLPCN: 101; CRFBP-R2 agonist: -1; MEKK2 mut-MEK5: 4; MEKK2wt PB1 HTS: 106; CRFBP-R2 block: -5

Results for CN(C)c1ccc(C(=O)N/N=C/C23CC[C@@H](O)CC2(O)CC[C@@H]2[C@@H]3CCC3(C)C(C4=CC(=O)OC4)CCC23O)cc1 (some centres undefined) ?
MEKK3 PB1 HTS: 102; ABCB6 inh MLPCN: 96; CRFBP-R2 agonist: 2; MEKK2 mut-MEK5: 0; MEKK2wt PB1 HTS: 102; CRFBP-R2 block: 54*

How did CCOC(=O)NC1CCc2cc(OC)c(OC)c(OC)c2-c2ccc(OC)c(=O)cc21 (centres undefined) do in these assays?
ABCB6 inh MLPCN: 99; CRFBP-R2 agonist: 1; CRFBP-R2 block: 10

How did O=C(N/N=C/c1c(O)n(-c2cccc3ccccc23)c(=O)[nH]c1=O)c1ccncc1 do in these assays?
MEKK3 PB1 HTS: 127; ABCB6 inh MLPCN: 103; CRFBP-R2 agonist: 1; MEKK2 mut-MEK5: 20; MEKK2wt PB1 HTS: 112; CRFBP-R2 block: 10

Results for COC(=O)C1=C(c2ccc(C(C)=O)cc2)C[C@@H]2CC[C@H]1N2C(=O)NCc1ccc(C(F)(F)F)cc1 ?
ABCB6 inh MLPCN: 97; CRFBP-R2 agonist: 68*; CRFBP-R2 block: -16

What do the screens show for `CCCCC1(CCCC)C(=O)NC(=Nc2cccc(C)c2)NC1=O`?
MEKK3 PB1 HTS: 109; ABCB6 inh MLPCN: 95; CRFBP-R2 agonist: 89*; MEKK2 mut-MEK5: 2; MEKK2wt PB1 HTS: 96; CRFBP-R2 block: 55*

Results for N[C@@H](Cc1c[nH]c2ccccc12)c1nnc(SCc2ccc(Cl)cc2)o1 ?
MEKK3 PB1 HTS: 100; ABCB6 inh MLPCN: 71*; CRFBP-R2 agonist: -1; MEKK2 mut-MEK5: -1; MEKK2wt PB1 HTS: 101; CRFBP-R2 block: 11

Results for COc1ccccc1-c1cc(NC(C)=O)c2ncc(-c3ccccc3)n2c1 ?
ABCB6 inh MLPCN: 94

How did COc1ccc(Cn2c(O)c(/C=N/NC(=O)c3ccccc3)c(=O)[nH]c2=O)cc1 do in these assays?
MEKK3 PB1 HTS: 91; ABCB6 inh MLPCN: 103; CRFBP-R2 agonist: 0; MEKK2 mut-MEK5: -4; MEKK2wt PB1 HTS: 91; CRFBP-R2 block: 55*

What do the screens show for `Clc1cnc(Oc2ccc(Oc3ncc(Cl)cc3Cl)cc2)c(Cl)c1`?
MEKK3 PB1 HTS: 102; ABCB6 inh MLPCN: 102; CRFBP-R2 agonist: 0; MEKK2 mut-MEK5: 4; MEKK2wt PB1 HTS: 106; CRFBP-R2 block: 72*

How did O=C(CCCN1CCC2(CC1)C(=O)NCN2c1ccccc1)c1ccc(F)cc1 do in these assays?
MEKK3 PB1 HTS: 93; ABCB6 inh MLPCN: 93; CRFBP-R2 agonist: 137*; MEKK2 mut-MEK5: 6; MEKK2wt PB1 HTS: 103; CRFBP-R2 block: 10

How did O=C(NC1CCCCC1)N1C[C@H]2C[C@@H](C1)c1cccc(=O)n1C2 do in these assays?
MEKK3 PB1 HTS: 104; ABCB6 inh MLPCN: 95; CRFBP-R2 agonist: -2; MEKK2 mut-MEK5: 6; MEKK2wt PB1 HTS: 109; CRFBP-R2 block: 14

Results for CNC1(c2ccc(F)cc2)CCCCC1 ?
ABCB6 inh MLPCN: 93; CRFBP-R2 agonist: 47; CRFBP-R2 block: 88*

What do the screens show for `COc1ccc(CN2C(=O)C(CC(=O)NCc3ccco3)CC(C(=O)N(C)C)=C2C)cc1` (centres undefined)?
ABCB6 inh MLPCN: 98; CRFBP-R2 agonist: 4; CRFBP-R2 block: 4

What do the screens show for `CC(C)(C)c1cc([N+](=O)[O-])cc(C(C)(C)C)c1O`?
MEKK3 PB1 HTS: 107; CRFBP-R2 agonist: 68*; MEKK2 mut-MEK5: -9; MEKK2wt PB1 HTS: 107; CRFBP-R2 block: 63*

How did C=CC[C@@H](C)CC(=O)C(CCCN=[N+]=[N-])SOOc1ccccc1 (some centres undefined) do in these assays?
ABCB6 inh MLPCN: 94; CRFBP-R2 agonist: 1; CRFBP-R2 block: -15

How did Cc1ncc([N+](=O)[O-])n1CCOC(N)=O do in these assays?
MEKK3 PB1 HTS: 90; ABCB6 inh MLPCN: 93; CRFBP-R2 agonist: 0; MEKK2 mut-MEK5: 3; MEKK2wt PB1 HTS: 97; CRFBP-R2 block: 67*

Results for NC(=O)c1cc([N+](=O)[O-])cc([N+](=O)[O-])c1 ?
ABCB6 inh MLPCN: 95; CRFBP-R2 agonist: 0; CRFBP-R2 block: 16

How did CCN(CC)c1ccc(/C=C2\C(=O)NC(=S)N(C)C2=O)o1 do in these assays?
MEKK3 PB1 HTS: 95; ABCB6 inh MLPCN: 122; CRFBP-R2 agonist: 58*; MEKK2 mut-MEK5: -1; MEKK2wt PB1 HTS: 97; CRFBP-R2 block: -24

What do the screens show for `Cn1cc(C(O)CN2CCCCC2)c2ccccc21` (centres undefined)?
MEKK3 PB1 HTS: 103; ABCB6 inh MLPCN: 100; CRFBP-R2 agonist: -1; MEKK2 mut-MEK5: 0; MEKK2wt PB1 HTS: 102; CRFBP-R2 block: 14

How did CC(=Nc1ccccc1N)c1c(O)n(C)c(=O)n(C)c1=O do in these assays?
MEKK3 PB1 HTS: 104; ABCB6 inh MLPCN: 92; CRFBP-R2 agonist: 0; MEKK2 mut-MEK5: 6; MEKK2wt PB1 HTS: 107; CRFBP-R2 block: -4

What do the screens show for `COc1ccc(-n2c(O)c(/C=C/C=Nc3ccccc3)c(=O)[nH]c2=O)cc1`?
MEKK3 PB1 HTS: 101; ABCB6 inh MLPCN: 107; CRFBP-R2 agonist: 105*; MEKK2 mut-MEK5: -2; MEKK2wt PB1 HTS: 96; CRFBP-R2 block: -117

How did C[C@]12CC(=O)CC1CCC1C2CC[C@@]2(C)C1CC[C@@H]2O (some centres undefined) do in these assays?
MEKK3 PB1 HTS: 93; ABCB6 inh MLPCN: 92; CRFBP-R2 agonist: 1; MEKK2 mut-MEK5: -9; MEKK2wt PB1 HTS: 94; CRFBP-R2 block: -6

Results for CCOc1ccc(C(C)=O)cc1Cn1ccsc1=N ?
MEKK3 PB1 HTS: 104; ABCB6 inh MLPCN: 101; CRFBP-R2 agonist: -2; MEKK2 mut-MEK5: 23; MEKK2wt PB1 HTS: 145*; CRFBP-R2 block: 5

How did N#CC(C#N)=NNc1ccc(-n2ccc(C(F)(F)F)n2)cc1 do in these assays?
MEKK3 PB1 HTS: 93; ABCB6 inh MLPCN: 85; CRFBP-R2 agonist: 53*; MEKK2 mut-MEK5: -6; MEKK2wt PB1 HTS: 91; CRFBP-R2 block: 34

How did O=c1[nH]c(O)c(/C=C2\C=Nc3ccc(OCc4ccccc4)cc32)c(=O)[nH]1 do in these assays?
MEKK3 PB1 HTS: 96; ABCB6 inh MLPCN: 98; CRFBP-R2 agonist: 38; MEKK2 mut-MEK5: 3; MEKK2wt PB1 HTS: 90; CRFBP-R2 block: -37

Bioassay records as filed in PubChem BioAssay.
